Assay outcomes: PubChem, National Center for Advancing Translational Sciences (NCATS)
Shown are actives, neighbours in structure and some others; about 12% of the full set was active somewhere.
HP1b binding inh – inhibitors of HP1-beta chromodomain binding to methylated histone tails; AlphaScreen HP1-beta / biotin-H3K9me3 peptide binding; Potency, µM (series often up to 114 µM), for inactives: at the top dose activity change, negative = inhibition, actives largely listed as inhibitors; hit rate 0.56% among 390,000; AID 540317; further: nearly all actives have a fitted effect of over 70% in size
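Compound inhibition of the preformed complex between 50 nM HP1-beta and 50 nM biotinylated H3K9me3 peptide was read by AlphaScreen. Buffer was PBS pH 7.4 with 0.01% Tween-20. Incubations ran 30 min at room temperature, with 10 ug/mL donor/acceptor beads.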
JMJD2A Tudor inh – inhibitors of human JMJD2A Tudor domain; hit rate 4.4% among 390,000; Potency, µM (top dose mostly 114 µM), inactives show top-dose activity change, negative = inhibition, hits mostly inhibitors; O75164; AlphaScreen JMJD2A-Tudor / H3K4me3 peptide binding; further: on the % scale 0 is the no-effect control and ±100 the full control effect; nearly all actives have a fitted effect of over 50% in size
G9a inh – inhibitors of human histone lysine methyltransferase G9a. Q96KQ7. G9a H3K9 monomethylation, AlphaScreen, 2 h. Potency, µM (highest dose often 102 µM), for the others: top-dose activity, negative = inhibition, usual class: inhibitors. hit rate 8.8% among 350,000; further: on the % scale 0 is the no-effect control and ±100 the full control effect; nearly all actives have a fitted effect of over 75% in size
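Using a bead-based AlphaScreen, monomethylated H3K9 product from 2 h room-temperature reactions (G9a 20 nM, peptide 500 nM, SAM 20 uM) was detected with 0.5 ug/mL rabbit anti-H3K9me1 antibody.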
Sfp PPTase inh – inhibitors of Bacillus subtilis Sfp phosphopantetheinyl transferase; Q9F4F7; Biochemical Sfp PPTase activity, qHTS; Potency, µM, without a hit: largest response in the series, negative = inhibition, usual class: inhibitors; hit rate 3.5% among 310,000;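 further: the enzyme is Sfp with the accession as filed and its product quenches rhodamine fluorescence; 0% = enzyme reaction without inhibitor and -100% = no enzyme wells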
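Fluorescence-quenching assay: 15 nM Sfp-PPTase preincubated 15 min at room temperature with compound, then 5 uM rhodamine-CoA and 12.5 uM BHQ-2-labelled YbbR peptide added. Fluorescence (ex 525/em 598 nm) read at start and after 30 min; difference gives rate.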
BAZ2B block – inhibitors of human BAZ2B bromodomain | Q9UIF8 | AlphaScreen BAZ2B-H3K14Ac peptide displacement | Potency, µM (series often up to 114 µM), inactives show at the highest dose activity change, negative = inhibition, hits mostly inhibitors | hit rate 4.4% among 360,000; further: on the % scale 0 is the no-effect control and ±100 the full control effect; nearly all actives have a fitted effect of over 60% in size
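AlphaScreen displacement of biotin-H3(5-23)K14Ac peptide (50 nM final) from BAZ2B (50 nM final) in PBS pH 7.4, 0.01% Tween-20; complex preformed 30 min RT, then compounds (top 110 uM) 30 min RT, beads 20 min dark.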
* = called active by the depositor; ? = inconclusive; . = no result shown; ! = not active in a repeat; [ ] = remark or other dose. The call rests on the fitted dose curve; in most records, active means well fitted curve in the direction sought with a large enough effect; inconclusive means small, poorly fitted or top-dose-only effect, or another doubt; inactive means no such curve, though single readings can be large; an effect the other way counts as inactive or inconclusive. Potency means the concentration at half of the fitted maximal effect.

SMILES | HP1b binding inh | JMJD2A Tudor inh | G9a inh | Sfp PPTase inh | BAZ2B block
Cn1c(=O)[nH]c(=O)c2c1nc(SCC(=O)O)n2CCCc1ccccc1 | 26% | -11% | 2%[2.33 µM] | 6% | -11%
O=C(O)c1ccc(NC(=S)NC(=O)c2cccnc2)cc1 | -16% | -2% | 79µM* | -27% | -5%
COC(=O)c1cc2sccc2n1CC(=O)Nc1ccc(OC)c(OC)c1OC | -5% | -6% | -32%[59 µM] | 17% | 0%
CC[C@H](C)[C@@H](NC(=O)O[C@H]1C(=O)c2ccc(OC)cc2O[C@@H]1c1ccc2c(c1)OCO2)C(=O)OC | . | . | . | -1% | .
CSc1ccc(CNC(=O)c2cc3cc(S(=O)(=O)N4CCCCC4)ccc3n2C)cc1 | 20%[57 µM] | -8% | -32%[59 µM] | . | -1%
C/C=C/Cn1c(SCc2ccc(Cl)cc2)nc2c1c(=O)[nH]c(=O)n2C | 7% | 4% | 45µM* | 1% | 1%
Cc1cnc(NC(=O)CSc2ccc(Cl)cc2)s1 | 28% | -22% | 49%[12.7 µM] | 13% | 4%
COc1ccc(N2CCN(C(=O)c3ccccc3)CC2)c([N+](=O)[O-])c1 | -14% | -27% | ? | 9% | -33%
COc1cccc2c1ncc1c(-c3ccc(C)cc3)nn(-c3cccc([N+](=O)[O-])c3)c12 | 56% | -18% | 53%[59 µM] | . | 2%
CN1CCC(=NNC(=O)C(=O)Nc2ccc(F)cc2)CC1 | 47% | -3%[11.4 µM] | ? | 6% | -17%
Cc1cc(C(=O)COc2cccnc2[N+](=O)[O-])c(C)n1-c1ccccc1 | -4% | -11% | ? | -22% | ?
O=C(COC(=O)CNS(=O)(=O)c1c(F)cccc1F)NC(=O)NC1CCCCC1 | 21% | -13% | -7%[2.33 µM] | . | 4%
CCN(CC)CCOC(=O)c1ccc(N/C=C(/C#N)c2nc(-c3cccc(OC)c3)cs2)cc1 | 11% | -11% | 28µM* | ? | ?
CN1CCN(c2ccc(NC(=O)CSc3nnnn3-c3ccccc3F)cc2)CC1 | 3% | -30% | 79µM* | 0% | -21%[57.1 µM]
[O-]/[N+](=C\c1ccccc1)c1ccc(Br)cc1 | -3% | ? | 9%[2.33 µM] | . | ?
CCc1ccc(NC(=O)Nc2nnc(N(C)C3CCCCC3)s2)cc1 | -6% | -25% | -25%[59 µM] | . | -20%
COC(=O)c1ccc(NC(=O)c2cc3sccc3n2C)cc1 | 4% | -33% | 71µM* | 45µM* | ?
CCOc1ccc(-n2nc3ccc(NC(=O)CC)cc3n2)cc1 | -6% | ? | 35µM* | -1% | -26%
O=C1C2C=CC=CC2=NC(=S)N1CCN1CCC(=C(c2ccc(F)cc2)c2ccc(F)cc2)CC1 (stereo unspecified) | . | . | 0%[59 µM] | . | .
O=C(CSc1ncn[nH]1)OCN1C(=O)c2ccccc2C1=O | 31% | -2% | 35µM* | -21% | -2%
Cc1cnc(CNc2nc(-c3ccccc3Cl)nc3ccccc23)cn1 | . | . | 18%[0.501 µM] | 6% | .
Cc1ccc(C(=O)NC(=S)N2CC(C)OC(C)C2)cc1[N+](=O)[O-] (stereo unspecified) | 3% | -29% | 40µM* | 4% | -32%
COC(=O)c1ccccc1N/C=C1\CCc2c(c(C)nn2-c2ccccn2)C1=O | 19% | -31% | ? | 45µM* | -24%
COc1ccccc1N(CC(=O)NC(C)(C)C)S(=O)(=O)c1cccs1 | -4% | 56µM* | -13% | -13% | 1%
C=CCC1CCC/C(=N\NS(=O)(=O)c2ccc(C)cc2)C1 (stereo unspecified) | 37% | -6% | 25µM* | -5% | -4%
SMILES | HP1b binding inh | JMJD2A Tudor inh | G9a inh | Sfp PPTase inh | BAZ2B block
CC(=O)Nc1ccc(S(=O)(=O)N2CCN(Cc3cccs3)CC2)cc1 | 32µM* | -99% | 18µM* | -18% | 35µM*
COc1ccc(-c2nc3cnc(Nc4ccccc4)nc3n(CCC#N)c2=O)cc1 | . | . | -4%[12.7 µM] | 13% | .
COc1ccc2oc(C(=O)NCC(c3ccco3)N(C)C)c(C)c2c1 (stereo unspecified) | -9% | -27% | ? | . | 50µM*
O=C(CN1C(=O)CSc2ccc(S(=O)(=O)N3CCCC3)cc21)NCc1ccccc1Cl | 15% | -18% | -4%[59 µM] | . | -17%
COc1ccc(-c2nnc3ccc(SCC(=O)Nc4nc5ccccc5s4)nn23)cc1OC | 41% | 13%[57.1 µM] | -20%[59 µM] | 3% | 8%
Cc1csc(NC(=O)CN2C(=O)c3ccccc3S2(=O)=O)n1 | 19% | -14% | 10% | -4% | -11%
